Experimental data from PubChem BioAssay (NCATS).
Records with an inconclusive call do not appear. Entries that show only a call come without a potency. The source made the active and inactive calls. The call rests on the fitted dose curve; tested in HEK293 reporter line.

assay: qHTS for Inhibitors of the Functional Ribonucleoprotein Complex (vRNP) of Lymphocytic Choriomeningitis Arenaviruses (LCMV): Viability assay - alamar blue signal for LCMV Primary Screen (AID 1347085); conditions: alamar blue viability counter-screen, LCMV vRNP screen cells; series mostly up to 57.5 µM; further: nearly all actives have a fitted effect of over 80% in size

SMILES	Potency
O=c1cc[nH]c(=O)[nH]1	inactive
Cc1ccc(Nc2nccc(N(C)c3ccc4c(C)n(C)nc4c3)n2)cc1S(N)(=O)=O	inactive
Cc1cc(=O)n(-c2ccccc2)n1C	inactive
CC[C@H](C)[C@H](N)C(=O)O	inactive
CC1(C)O[C@H]2CC(=O)OC[C@]23[C@H]2CC[C@@]4(C)[C@H](c5ccoc5)OC(=O)[C@H]5O[C@]54[C@]2(C)C(=O)C[C@@H]13	inactive
CC(=O)c1cc2ccccc2s1	inactive
COc1ccccc1OCC1CNC(=O)O1 (stereo not given)	inactive
Oc1ccc(Cl)c2cccnc12	inactive
CC(C)NCC(O)c1cc(O)cc(O)c1 (stereo not given)	inactive
CC(=O)N(CC(O)CO)c1c(I)c(C(=O)NCCO)c(I)c(C(=O)NCC(O)CO)c1I (stereo not given)	inactive
O=C(O)CCc1nc2ccccc2[nH]1	inactive
Cc1nnc(NS(=O)(=O)c2ccc(N)cc2)s1	inactive
Oc1ccccc1	inactive
CCN(CC)C(C)CN1c2ccccc2Sc2ccccc21 (stereo not given)	inactive
Cc1ncc([N+](=O)[O-])n1CC(O)CCl (stereo not given)	inactive
CCCN1CCCC[C@H]1C(=O)Nc1c(C)cccc1C	inactive
CCCCOCCOC(=O)c1cccnc1	inactive
COc1ccc2nc(SCc3ncc(C)c(OC)c3C)[nH]c2c1	inactive
Cc1c(N(C)CS(=O)(=O)O)c(=O)n(-c2ccccc2)n1C	inactive
CCN(CC)CC(=O)Oc1ccc(NC(C)=O)cc1	inactive

SMILES	Potency
CNC[C@H](O)[C@@H](O)[C@H](O)[C@H](O)CO	inactive
CCN(CC)CCOC(=O)c1ccc(N)cc1	inactive
O=S(=O)(O)CCS	inactive
O=C(CCCl)NCc1ccccc1	inactive
O=C(CCCl)NCCc1ccccc1	inactive
CCOc1ccc(NS(=O)(=O)c2ccc(N)cc2)nn1	inactive
Cc1cccn2c(=O)c(-c3nnn[nH]3)cnc12	inactive
COc1cc(C(=O)N2CCCCCCC2)cc(OC)c1OC	inactive
OCc1cccnc1	inactive
CCC[C@@H]1C[C@@H](C(=O)N[C@@H]([C@H]2O[C@H](SC)[C@H](O)[C@@H](O)[C@H]2O)[C@@H](C)O)N(C)C1	inactive
CC(C)(C)NC[C@H](O)COc1cccc2c1CCCC2=O	inactive
Cc1cc(C)c(NC(=O)CN(CC(=O)O)CC(=O)O)c(C)c1Br	inactive
CCCCC(CC)CNC(=O)CC(C)OC(=O)CCC(=O)O (stereo not given)	inactive
COCCCN1CCC(NC(=O)c2cc(Cl)c(N)c3c2OCC3)CC1	inactive
O=C(O)c1ccccc1Nc1cccc(C(F)(F)F)c1	inactive
CO/N=C(/C(=O)N[C@@H]1C(=O)N2C(C(=O)[O-])=C(C[n+]3ccn4ncccc43)CS[C@H]12)c1nsc(N)n1	inactive
C[N+]1(C)CCCC(OC(=O)C(O)(c2ccccc2)c2ccccc2)C1 (stereo not given)	inactive
Cc1scc2c1N(C(=O)CN1CCN(C)CC1)c1ccccc1NC2=O	inactive
O=C(NC(Cc1cc(=O)[nH]c2ccccc12)C(=O)O)c1ccc(Cl)cc1 (stereo not given)	inactive
O=C(O)c1[nH]n(-c2ccc(S(=O)(=O)O)cc2)c(=O)c1N=Nc1ccc(S(=O)(=O)O)cc1	inactive
